The list is not random: actives were taken first. Their share in the collection is about 2.3%.
CHO-K1 Ca antag – counter-screen for M1 antagonists: effect in parental CHO-K1 cells | inhibition, % at 3 µM | 360,000 compounds, 0.6% hits | ATP-induced calcium, Fluo-8 fluorescence;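 active = inhibition above a per-plate cutoff, the plate's mean sample inhibition plus 3 SD, cut at about 24% in these data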;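 note: 0% = DMSO plus EC80 ATP and 100% = DMSO alone without ATP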
M1 PAM – human M1 muscarinic receptor positive allosteric modulators, primary screen, CHO-K1 cells, Fluo-8 calcium fluorescence, 1536-well; 360,000 compounds, 0.088% hits; activation, % at 3 µM; CHO-K1 hM1, ACh EC20; 0% = ACh EC20, 100% = maximal ACh; Muscarinic acetylcholine receptor M1 (Homo sapiens), P11229; in the data active = activation above about 19%, passing the limit was not always enough
Target sequence (P11229 whole entry, looked up): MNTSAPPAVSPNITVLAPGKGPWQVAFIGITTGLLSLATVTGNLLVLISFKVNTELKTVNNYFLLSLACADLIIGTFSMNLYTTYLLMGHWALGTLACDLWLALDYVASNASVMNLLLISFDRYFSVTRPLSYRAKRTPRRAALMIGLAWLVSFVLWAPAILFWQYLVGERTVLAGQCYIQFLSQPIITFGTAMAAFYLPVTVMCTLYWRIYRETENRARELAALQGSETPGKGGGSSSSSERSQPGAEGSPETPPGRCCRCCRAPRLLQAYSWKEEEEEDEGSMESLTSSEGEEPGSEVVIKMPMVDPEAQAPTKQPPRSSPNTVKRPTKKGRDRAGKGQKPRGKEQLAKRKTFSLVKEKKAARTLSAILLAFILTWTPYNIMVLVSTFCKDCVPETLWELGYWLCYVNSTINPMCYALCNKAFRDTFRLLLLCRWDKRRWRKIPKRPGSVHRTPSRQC
CHO-K1 Ca PAM – nonselective calcium activators in parental CHO-K1 cells, primary screen, counter-screen for M1 PAM project, cell-based, Fluo-8 calcium fluorescence, full deck, 1536-well. activation, % at 3 µM. ATP EC20; 0% at ATP EC20, 100% at ATP max. 360,000 compounds, 0.02% hits. AID 602247, 2012;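 active = activation above the run cutoff, the mean activation of all test compounds plus 3 SD, cut at about 40% in these data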;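 note: peak over basal fluorescence ratio in a 140 s read after ATP addition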
CHRM1 antagonist – human M1 muscarinic receptor antagonists, primary screen, CHO-K1 cells, Fluo-8 calcium fluorescence, 1536-well | Muscarinic acetylcholine receptor M1 (Homo sapiens), P11229 | CHO-K1 hM1, ACh EC80 antagonist | inhibition, % at 3 µM | 360,000 compounds, 1.3% hits | AID 588852, 2011;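 active = percent inhibition above its own plate's cutoff, namely the mean of that plate's compound wells plus 3 SD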;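 note: peak over basal fluorescence ratio during 140 s after agonist addition; 0% = ACh EC80 plus DMSO and 100% = DMSO alone without agonist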
CHO-K1 Ca ag – counter-screen for M1 agonists: effect in parental CHO-K1 cells | Fluo-8 calcium fluorescence; scaled to maximal ATP response, vehicle zero | AID 602248, 2012 | activation, % at 3 µM | 360,000 compounds, 0.48% hits; in the data active = activation above about 15%;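 note: untransfected CHO-K1 host cells lacking M1 receptor as counterscreen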
M1 ag – human M1 muscarinic receptor agonists, primary screen, Fluo-8 calcium fluorescence, CHO-K1 cells, HTS; Muscarinic acetylcholine receptor M1 (Homo sapiens), P11229; 360,000 compounds, 0.33% hits; activation, % at 3 µM; AID 588814, 2011; CHO-K1 hM1, agonist mode; 0% DMSO, 100% acetylcholine EC100;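 active = activation above the run's mean compound activation plus 3 SD, cut at about 16% in these data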;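 note: peak over basal fluorescence ratio within a 140 s kinetic read after compound addition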
* hit, by the source's call; . = not tested or not shown.

SMILES	CHO-K1 Ca antag	M1 PAM	CHO-K1 Ca PAM	CHRM1 antagonist	CHO-K1 Ca ag	M1 ag
Cc1cc(-n2cccn2)ccc1CN1CCN(CC(C)C)C(CCO)C1 (stereo not drawn)	-16.6	-24.0	16.1	47.7*	1.2	-7.1
CCOC(=O)C1C(c2cccc(F)c2)NC(=S)NC1(O)C(F)(F)F (stereo not drawn)	5.6	-0.6	-10.1	-1.2	0.5	-6.6
O=C1CCCc2[nH]nc(-c3cccnc3)c21	26.0*	-4.6	-8.7	7.2	-0.3	-4.6
COc1ccc(C(C)NC(=O)Cc2cccs2)cc1OC (stereo not drawn)	-2.1	11.8	-1.4	-13.1	0.1	0.3
CCN(C(=O)c1ccc2c(=O)n3c(nc2c1)CCCCC3)c1cc(OC)ccc1OC	-12.9	3.0	-2.2	-7.5	1.0	-3.9
Cc1cc(C)c(S(=O)(=O)Cc2ccc(Cl)cc2)c(=O)[nH]1	5.4	2.4	17.7	4.8	-0.6	-2.7
CNc1ccc2nnc(C(F)(F)C(F)(F)C(F)(F)F)n2n1	5.2	-5.9	-9.7	6.1	-0.6	-2.1
CC1(c2ccc([N+](=O)[O-])cc2)NC(=O)N(CC(=O)Nc2cccnc2Cl)C1=O (stereo not drawn)	-6.9	9.2	15.0	-5.8	9.1	22.5*
CCOC(=O)[C@]12CCCC=C1N(Cc1cccc3ccccc13)C(=O)[C@H](CC(=O)NCc1ccc(OC)c(OC)c1)C2	-20.6	.	13.3	.	1.0	.
CCOC(=O)c1sc(NC(=O)CSc2ncn[nH]2)c(C#N)c1C	2.6	3.8	22.1	6.6	17.9*	0.2
O=S(=O)(c1ccccc1)N1CCC(O)(CSc2ccc(F)cc2)CC1	15.9	-13.3	-11.5	9.9	17.8*	-4.1
Cc1cccc(N2CCN(C(=O)C3CC(=O)N(c4ccc5c(c4)OCCO5)C3)CC2C)c1 (stereo not drawn)	-0.8	-17.9	-3.1	29.9*	11.2	2.0
Cc1onc(-c2ccccc2)c1C(=O)Nc1ncc([N+](=O)[O-])s1	12.3	-13.2	3.9	27.3	16.4*	7.0
CCCN1CCN(CCCNC(=O)c2cc3c(=O)oc4ccc(C)cc4c3s2)CC1	1.6	-6.3	-17.2	-0.8	-0.3	20.7*
OC12CCCCC1C(c1ccc3c(c1)OCO3)N(Cc1cccc(F)c1)CC2 (stereo not drawn)	-6.3	8.0	20.6	-7.9	0.7	-2.0
CCOC(=O)CSc1nc2ccc(NC(=O)CSc3nnnn3Cc3ccccc3)cc2s1	10.3	-4.6	3.2	20.9	2.2	-2.8
CC1(c2ccc(OC(F)F)cc2)NC(=O)N(CC(=O)Nc2cccnc2Cl)C1=O (stereo not drawn)	-1.5	-8.4	-16.4	18.6	33.0*	43.9*
O=C(c1[nH]c(C(F)(F)F)nc1-c1ccccc1)N1CCN(c2c(Cl)cncc2Cl)CC1	-1.8	-7.7	4.2	-1.6	9.3	17.1*
CC(C)C[C@H](NC(=O)/C=C/[C@H]1O[C@@H](n2ccc(=O)[nH]c2=O)[C@H](O)[C@@H]1O)C(=O)O	15.7	7.2	-11.2	-14.1	0.0	16.7*
CC(C)NC(=O)CSc1nc2ccccc2n1CC(=O)N(C(C)C)C(C)C	7.3	11.7	2.1	-7.3	-0.6	-1.9
c1ccc(-c2nnc3oc(-c4cccs4)nn23)cc1	0.0	0.8	-1.7	-3.8	1.6	-1.9
O=C(NC1CCCc2c1cnn2-c1cc(F)cc(F)c1)c1ccncc1 (stereo not drawn)	-8.1	6.0	-7.9	-10.2	1.6	-4.0
Cc1ccc(S(=O)(=O)N(C)c2ccccc2C(=O)N2CCOCC2)cc1	-8.1	5.0	17.5	-0.9	1.1	-3.1
COc1cc(S(=O)(=O)N2CCN(C)CC2)c(OC)cc1Cl	23.9*	12.1	-7.1	-1.7	-0.2	-2.1
CCN(CC)CCCn1c(C)cc2c(c1=O)C(c1cccc(Cl)c1)C(C#N)=C(N)O2 (stereo not drawn)	3.2	-18.8	1.4	60.2*	0.0	-5.5
SMILES	CHO-K1 Ca antag	M1 PAM	CHO-K1 Ca PAM	CHRM1 antagonist	CHO-K1 Ca ag	M1 ag
CN(C)c1ccc(NS(=O)(=O)c2cc(Cl)ccc2Cl)cc1	0.2	-21.1	7.7	18.1	1.1	-11.4
COc1ccc([C@@H]2C[C@H]3[C@@H](CN2S(=O)(=O)c2ccccc2)C(=O)C[C@@H](c2ccc(OC)cc2)N3S(=O)(=O)c2ccccc2)cc1	28.1*	0.0	-7.5	1.1	0.4	-4.7
CCOc1ccc(S(=O)(=O)NCc2ccncc2)cc1	15.1	-5.8	-1.8	17.0	7.0	1.1
COc1ccc(N2CCN(C(=O)COC(=O)c3oc4ccc(OC)cc4c3C)CC2)cc1	5.0	-11.7	-9.5	14.0	15.8*	0.3
Cc1cc(NC(=O)C(Cl)Cl)cc2c1OCO2	7.3	3.7	-8.3	-7.2	-0.5	-2.5
Clc1ccccc1-c1ccc2nccn2c1	-12.1	-9.8	18.3	-8.1	0.8	-8.2
Fc1ccccc1-c1csc(=Nc2cccnc2)n1CC1CCCO1 (stereo not drawn)	3.3	-7.7	-8.4	8.9	4.0	-8.2
CCOc1cc(/C=C(/C#N)c2ccc(F)cc2)ccc1OCc1ccc(C(=O)O)o1	-18.3	22.9*	22.6	-51.0	-0.3	5.4
COc1ncnc2c1ncn2CCCN1CCN(Cc2ccc(C)cc2)CC1	9.1	-16.4	9.7	28.1*	0.1	-11.0
C/C=C(/CCC1NCCc2c1[nH]c1ccccc21)[Si](C)(C)C (stereo not drawn)	3.7	-12.7	-0.9	10.9	0.1	-6.5
O=C(N/N=C/c1ccncc1)c1ccc(OCc2ccccc2)cc1	-6.7	1.4	15.2	-1.9	3.2	20.5*
CCCS(=O)(=O)NC(=O)C1(C)CCN(C(=O)c2ccc(OC)c(F)c2)C1 (stereo not drawn)	-7.5	7.8	25.0	-14.0	0.4	-2.2
CCOC(=O)c1[nH]c2cc3c(cc2c1CCCN1C(=O)c2ccccc2C1=O)OCCO3	-5.1	4.4	14.3	-12.7	0.2	-7.3
COc1cc(C(=O)NCC(=O)N/N=C(/C)c2ccc3c(c2)CCCC3)cc(OC)c1OC	26.5*	3.1	-11.8	6.6	-0.2	-7.2
O=C(Nc1ccccc1)Nc1ccccc1-n1ccnc1	-7.7	12.9	17.3	-7.8	0.3	-5.1
CC(OC(=O)C1CC(=O)N(Cc2ccco2)C1)C(=O)Nc1cccc(C#N)c1 (stereo not drawn)	-1.4	2.6	-8.3	-2.1	0.8	-7.2
COc1cccc(CN2CCN(C(=O)c3cccc(OC)c3)CC2)c1	-4.9	13.4	7.9	-14.1	0.9	-6.2

Source: PubChem BioAssay
